{"source": "paper PMC7862700", "about": "“An all-to-all approach to the identification of sequence-specific readers for epigenetic DNA modifications on cytosine”", "experiment_in_all_cases": "DAPPL (digital affinity profiling via proximity ligation, sequencing); 10 mM Tris-HCl pH 7.5, 50 mM NaCl, 1 mM DTT, 4% glycerol, room temperature, 30 min; GST-TFs on glutathione beads, 16-mer random dsDNA library, 0.1% formaldehyde crosslink after washing; high values mean tight binding", "details_in_all_cases": "protein: recombinant; tags: N-terminal GST; dsDNA, one strand shown", "key": {"[1]": {"target": "T1, FLI1 (Homo sapiens, UniProt Q01543 1-452)", "T1 sequence": "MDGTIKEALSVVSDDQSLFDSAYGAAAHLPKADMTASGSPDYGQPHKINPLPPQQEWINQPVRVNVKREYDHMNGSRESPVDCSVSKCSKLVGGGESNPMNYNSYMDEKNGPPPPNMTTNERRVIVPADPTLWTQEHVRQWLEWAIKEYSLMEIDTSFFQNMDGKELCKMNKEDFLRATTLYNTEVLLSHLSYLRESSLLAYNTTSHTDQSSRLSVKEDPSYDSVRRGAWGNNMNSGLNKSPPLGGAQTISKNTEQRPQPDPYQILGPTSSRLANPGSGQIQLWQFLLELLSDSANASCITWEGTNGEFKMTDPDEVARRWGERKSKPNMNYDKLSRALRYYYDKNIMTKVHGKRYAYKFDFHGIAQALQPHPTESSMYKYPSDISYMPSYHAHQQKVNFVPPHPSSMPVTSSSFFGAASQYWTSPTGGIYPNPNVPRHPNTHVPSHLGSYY", "procedure,_shortened": "(§1)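 GST fusions of human transcription factors were expressed in yeast and captured with glutathione beads. Once given DNA barcodes and pooled alongside a tag-only sample, they were incubated for 30 min at room temperature with 200 nmole of a random double-stranded 16-mer DNA library in Tris/NaCl/DTT/glycerol buffer, then washed, crosslinked (0.1% formaldehyde), proximity-ligated, PCR-amplified and sequenced on an Illumina NextSeq500. The binding signal of each hexamer is its read frequency for a factor divided by its frequency for the tag-only sample.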"}, "[2]": {"target": "T2, ELK1 (Homo sapiens, UniProt P19419 1-428)", "T2 sequence": "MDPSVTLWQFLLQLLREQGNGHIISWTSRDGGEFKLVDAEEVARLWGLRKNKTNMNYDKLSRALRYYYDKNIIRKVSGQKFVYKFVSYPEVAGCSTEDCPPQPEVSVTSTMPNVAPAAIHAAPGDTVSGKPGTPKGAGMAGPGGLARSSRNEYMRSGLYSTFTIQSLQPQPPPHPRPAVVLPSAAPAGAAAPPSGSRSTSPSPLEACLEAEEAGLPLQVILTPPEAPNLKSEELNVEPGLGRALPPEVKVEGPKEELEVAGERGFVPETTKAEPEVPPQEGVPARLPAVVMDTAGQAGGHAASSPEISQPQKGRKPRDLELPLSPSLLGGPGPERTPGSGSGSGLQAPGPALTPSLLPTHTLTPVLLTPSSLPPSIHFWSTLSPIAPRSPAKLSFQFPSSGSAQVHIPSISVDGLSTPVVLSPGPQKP", "procedure,_shortened": "as §1"}, "[3]": {"target": "T3, GABPA (Homo sapiens, UniProt Q06546 1-454)", "T3 sequence": "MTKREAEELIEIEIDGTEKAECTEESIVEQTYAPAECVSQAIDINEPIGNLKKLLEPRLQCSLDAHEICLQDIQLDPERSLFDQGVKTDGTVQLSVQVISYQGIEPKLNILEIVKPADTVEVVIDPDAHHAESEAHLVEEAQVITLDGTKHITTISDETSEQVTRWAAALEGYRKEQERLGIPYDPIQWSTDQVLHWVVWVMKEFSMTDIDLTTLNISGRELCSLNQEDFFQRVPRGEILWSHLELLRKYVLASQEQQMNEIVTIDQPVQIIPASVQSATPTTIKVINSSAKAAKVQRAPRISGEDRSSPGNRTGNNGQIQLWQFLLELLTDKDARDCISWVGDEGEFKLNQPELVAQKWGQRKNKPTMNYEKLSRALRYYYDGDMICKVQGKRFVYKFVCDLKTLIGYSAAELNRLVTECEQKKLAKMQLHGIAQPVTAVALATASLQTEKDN", "procedure,_shortened": "as §1"}, "[4]": {"target": "T4, ERG (Homo sapiens, UniProt P11308 1-479)", "T4 sequence": "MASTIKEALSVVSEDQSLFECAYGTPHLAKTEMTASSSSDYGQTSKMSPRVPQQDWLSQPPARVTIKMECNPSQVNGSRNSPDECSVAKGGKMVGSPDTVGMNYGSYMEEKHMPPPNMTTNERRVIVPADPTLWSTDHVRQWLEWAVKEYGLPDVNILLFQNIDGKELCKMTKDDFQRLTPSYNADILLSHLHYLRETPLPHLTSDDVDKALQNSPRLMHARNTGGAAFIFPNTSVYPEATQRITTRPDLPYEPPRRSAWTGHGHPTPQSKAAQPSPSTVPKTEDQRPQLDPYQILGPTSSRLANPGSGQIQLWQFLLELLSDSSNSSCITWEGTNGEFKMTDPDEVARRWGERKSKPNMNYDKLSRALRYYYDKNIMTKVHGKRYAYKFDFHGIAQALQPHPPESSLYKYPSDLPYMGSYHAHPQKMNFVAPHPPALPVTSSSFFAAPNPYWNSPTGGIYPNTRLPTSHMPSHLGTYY", "procedure,_shortened": "as §1"}, "[5]": {"target": "ELF1 (Homo sapiens, UniProt P32519 1-619)", "sequence (P32519 whole entry)": "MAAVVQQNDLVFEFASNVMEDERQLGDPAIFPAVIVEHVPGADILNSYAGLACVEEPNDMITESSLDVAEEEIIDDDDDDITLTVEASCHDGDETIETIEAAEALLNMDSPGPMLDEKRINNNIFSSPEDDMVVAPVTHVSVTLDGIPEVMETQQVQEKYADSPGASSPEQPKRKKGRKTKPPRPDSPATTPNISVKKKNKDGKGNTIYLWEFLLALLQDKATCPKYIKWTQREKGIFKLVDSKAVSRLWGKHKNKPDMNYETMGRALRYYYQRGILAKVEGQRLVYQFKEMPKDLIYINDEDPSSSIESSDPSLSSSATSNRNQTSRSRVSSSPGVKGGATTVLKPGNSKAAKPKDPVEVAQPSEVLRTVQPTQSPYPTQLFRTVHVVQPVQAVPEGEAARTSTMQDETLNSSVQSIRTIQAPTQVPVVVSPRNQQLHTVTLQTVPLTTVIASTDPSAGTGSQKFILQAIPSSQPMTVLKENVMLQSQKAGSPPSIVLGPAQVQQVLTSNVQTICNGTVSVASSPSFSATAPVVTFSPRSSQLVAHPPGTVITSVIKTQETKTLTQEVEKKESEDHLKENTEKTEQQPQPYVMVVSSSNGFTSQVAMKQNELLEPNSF", "procedure,_shortened": "as §1"}, "[6]": {"target": "T5, EHF (Homo sapiens, UniProt Q9NZC4 1-300)", "T5 sequence": "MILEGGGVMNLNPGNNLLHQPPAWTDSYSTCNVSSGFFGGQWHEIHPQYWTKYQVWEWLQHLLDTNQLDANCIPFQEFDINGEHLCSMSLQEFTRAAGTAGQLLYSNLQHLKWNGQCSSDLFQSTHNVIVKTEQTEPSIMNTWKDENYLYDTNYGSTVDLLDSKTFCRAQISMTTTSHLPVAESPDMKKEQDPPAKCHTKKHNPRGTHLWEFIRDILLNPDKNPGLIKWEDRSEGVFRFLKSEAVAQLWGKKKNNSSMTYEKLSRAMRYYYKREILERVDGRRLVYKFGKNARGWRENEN", "procedure,_shortened": "as §1"}, "[7]": {"target": "SPI1 (Homo sapiens, UniProt P17947 1-270)", "procedure,_shortened": "as §1"}, "[8]": {"target": "T6, FEV (Homo sapiens, UniProt Q99581 1-238)", "T6 sequence": "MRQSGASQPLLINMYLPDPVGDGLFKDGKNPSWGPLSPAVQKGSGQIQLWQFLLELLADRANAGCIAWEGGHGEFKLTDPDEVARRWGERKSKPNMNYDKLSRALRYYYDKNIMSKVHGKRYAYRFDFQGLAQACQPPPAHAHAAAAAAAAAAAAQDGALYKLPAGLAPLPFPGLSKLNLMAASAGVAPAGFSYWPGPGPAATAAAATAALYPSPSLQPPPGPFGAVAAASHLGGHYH", "procedure,_shortened": "as §1"}, "[9]": {"target": "ETV5 (Homo sapiens, UniProt P41161 1-510)", "sequence (P41161 whole entry)": "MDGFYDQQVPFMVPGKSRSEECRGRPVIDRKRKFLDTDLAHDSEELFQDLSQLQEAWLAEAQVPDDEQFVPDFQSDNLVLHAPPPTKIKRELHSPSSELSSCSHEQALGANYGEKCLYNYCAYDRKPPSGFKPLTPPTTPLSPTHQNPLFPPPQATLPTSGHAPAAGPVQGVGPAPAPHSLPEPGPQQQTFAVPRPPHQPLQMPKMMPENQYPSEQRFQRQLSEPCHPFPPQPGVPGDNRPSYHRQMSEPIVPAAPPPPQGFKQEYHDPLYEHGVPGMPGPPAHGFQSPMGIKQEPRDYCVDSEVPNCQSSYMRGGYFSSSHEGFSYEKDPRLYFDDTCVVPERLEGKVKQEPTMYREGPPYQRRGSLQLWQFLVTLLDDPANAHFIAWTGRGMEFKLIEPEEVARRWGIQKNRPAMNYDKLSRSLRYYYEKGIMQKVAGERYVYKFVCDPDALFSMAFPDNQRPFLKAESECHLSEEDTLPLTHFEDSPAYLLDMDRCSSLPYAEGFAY", "procedure,_shortened": "as §1"}, "[10]": {"target": "T7, SPIC (Homo sapiens, UniProt Q8N5J4 1-248)", "T7 sequence": "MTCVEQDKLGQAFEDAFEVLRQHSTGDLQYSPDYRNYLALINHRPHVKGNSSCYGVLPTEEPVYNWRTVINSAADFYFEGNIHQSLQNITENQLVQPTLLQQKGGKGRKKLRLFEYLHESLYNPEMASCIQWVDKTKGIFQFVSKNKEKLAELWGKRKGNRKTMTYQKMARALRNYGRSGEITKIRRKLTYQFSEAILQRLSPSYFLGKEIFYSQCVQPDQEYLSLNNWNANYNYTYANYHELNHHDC", "procedure,_shortened": "as §1"}, "[11]": {"target": "T8, ETV3L (Homo sapiens, UniProt Q6ZN32 1-361)", "T8 sequence": "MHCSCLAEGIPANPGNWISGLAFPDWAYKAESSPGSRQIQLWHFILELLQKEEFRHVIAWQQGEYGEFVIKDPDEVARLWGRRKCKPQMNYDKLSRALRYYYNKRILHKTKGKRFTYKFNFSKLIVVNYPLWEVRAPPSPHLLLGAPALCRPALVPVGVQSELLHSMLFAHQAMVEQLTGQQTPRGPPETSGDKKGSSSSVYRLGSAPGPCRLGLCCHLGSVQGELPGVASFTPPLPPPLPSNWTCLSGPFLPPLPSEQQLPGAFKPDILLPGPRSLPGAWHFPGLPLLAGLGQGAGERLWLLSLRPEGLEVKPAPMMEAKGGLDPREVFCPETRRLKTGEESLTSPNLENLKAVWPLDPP", "procedure,_shortened": "as §1"}, "[12]": {"target": "T9, ETS2 (Homo sapiens, UniProt P15036 1-469)", "T9 sequence": "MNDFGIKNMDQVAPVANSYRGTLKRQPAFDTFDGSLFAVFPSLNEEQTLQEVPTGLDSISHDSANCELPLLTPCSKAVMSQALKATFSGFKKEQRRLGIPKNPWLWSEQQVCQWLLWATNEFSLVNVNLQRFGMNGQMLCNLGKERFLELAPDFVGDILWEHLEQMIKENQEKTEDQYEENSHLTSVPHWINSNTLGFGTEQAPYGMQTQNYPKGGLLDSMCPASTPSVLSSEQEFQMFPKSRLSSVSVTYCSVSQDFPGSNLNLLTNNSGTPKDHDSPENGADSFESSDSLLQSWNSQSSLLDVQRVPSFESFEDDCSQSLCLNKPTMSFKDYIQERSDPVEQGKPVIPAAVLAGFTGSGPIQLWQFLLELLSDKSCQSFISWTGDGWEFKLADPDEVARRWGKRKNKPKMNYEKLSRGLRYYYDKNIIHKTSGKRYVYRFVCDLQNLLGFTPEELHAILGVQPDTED", "procedure,_shortened": "as §1"}, "[13]": {"target": "T10, ELF5 (Homo sapiens, UniProt Q9UKW6-2 1-255)", "T10 sequence": "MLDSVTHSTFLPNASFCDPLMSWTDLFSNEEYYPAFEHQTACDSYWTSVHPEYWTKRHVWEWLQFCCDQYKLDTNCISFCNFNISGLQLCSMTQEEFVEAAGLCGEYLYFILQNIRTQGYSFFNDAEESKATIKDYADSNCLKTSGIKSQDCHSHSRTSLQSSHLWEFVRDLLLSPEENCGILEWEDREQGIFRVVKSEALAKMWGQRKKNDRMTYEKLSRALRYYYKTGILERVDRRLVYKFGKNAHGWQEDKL", "procedure,_shortened": "as §1"}, "[14]": {"target": "T11, ETV3 (Homo sapiens, UniProt P41162-2 1-143)", "T11 sequence": "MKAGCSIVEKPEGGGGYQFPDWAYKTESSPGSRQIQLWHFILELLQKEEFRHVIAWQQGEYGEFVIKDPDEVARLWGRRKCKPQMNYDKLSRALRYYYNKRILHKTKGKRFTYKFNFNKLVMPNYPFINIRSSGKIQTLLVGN", "procedure,_shortened": "as §1"}}}
{"sequence": "ACTAGG", "values": [{"measurement": "binding signal", "setting": "[1]", "result": "1.03 fold enrichment (6-mer frequency, TF over GST control)"}, {"measurement": "binding signal", "setting": "[2]", "result": "1.1 fold enrichment (6-mer frequency, TF over GST control)"}, {"measurement": "binding signal", "setting": "[3]", "result": "1.09 fold enrichment (6-mer frequency, TF over GST control)"}, {"measurement": "binding signal", "setting": "[4]", "result": "1.03 fold enrichment (6-mer frequency, TF over GST control)"}, {"measurement": "binding signal", "setting": "[5]", "result": "1.08 fold enrichment (6-mer frequency, TF over GST control)"}, {"measurement": "binding signal", "setting": "[6]", "result": "1.04 fold enrichment (6-mer frequency, TF over GST control)"}, {"measurement": "binding signal", "setting": "[7]", "result": "1.07 fold enrichment (6-mer frequency, TF over GST control)"}, {"measurement": "binding signal", "setting": "[8]", "result": "1.02 fold enrichment (6-mer frequency, TF over GST control)"}, {"measurement": "binding signal", "setting": "[9]", "result": "1.03 fold enrichment (6-mer frequency, TF over GST control)"}, {"measurement": "binding signal", "setting": "[10]", "result": "1.21 fold enrichment (6-mer frequency, TF over GST control)"}, {"measurement": "binding signal", "setting": "[11]", "result": "1.04 fold enrichment (6-mer frequency, TF over GST control)"}, {"measurement": "binding signal", "setting": "[12]", "result": "1.08 fold enrichment (6-mer frequency, TF over GST control)"}, {"measurement": "binding signal", "setting": "[13]", "result": "1 fold enrichment (6-mer frequency, TF over GST control)"}, {"measurement": "binding signal", "setting": "[14]", "result": "1.03 fold enrichment (6-mer frequency, TF over GST control)"}]}
